Results filed as inconclusive are left out. Entries that show only a call come without a potency. The source made the active and inactive calls. Calls come from the whole dose curve; as a rule, active = well fitted cell-killing curve with a large enough effect; inconclusive = small, poorly fitted or top-dose-only effect; inactive = flat fitted curve, though single readings scatter.
assay: Cell Viability - LYMP2-007 (AID 979); settings: LYMP2-007 lymphoblastoid cell viability; series mostly up to 92.2 µM;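 note: cells exposed to compound for 24 h before reading; nearly all actives have a fitted effect of over 60% in size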
Text: NIH Chemical Genomics Center [NCGC]
NIH Molecular Libraries Screening Centers Network [MLSCN]
National Institutes of Environmental Health Sciences [NIEHS]
National Toxicology Program [NTP]
We have developed a 1536-well cell-based assay for quantitative high throughput screening (qHTS) against a number of cell lines to determine in vitro cytotoxicity of small molecules. This particular assay uses a human lymphoblastoid cell line (LYMP2-007) purchased from Coriell Institute for Medical Research.
NCGC Assay Protocol Summary:
The CellTiter-Glo luminescent cell viability assay (Promega) is a homogeneous method to measure the number of viable cells in culture. The end point readout of this assay is based on quantitation of intracellular ATP, an indicator of metabolic activity, using the luciferase reaction. Luciferase catalyzes the oxidation of beetle Luciferin to oxyluciferin and light in the presence of ATP. The luminescent signal is proportional to amount of ATP present.
Using the CellTiter-Glo luminescent cell viability assay, the amount of cellular ATP was measured in the lymphoblastoid cell line with complete culture medium following compound treatment for 24 hours. The assay was performed in opaque white Kalypsys 1536-well plates. In the screen, tetraoctylammonium bromide was used as positive control. Library compounds were measured for their ability to cause acute toxicity in the cell line, as reflected by a decrease in intracellular ATP levels, in a concentration-dependent manner. […] AC50 values were determined from concentration-response data modeled with the standard Hill equation.
qHTS protocol for CellTiter Glo lymphoblastoid cellular assay
[Step] [Parameter] [Value] [Description]
1. Reagent; 5 uL; 2500 lymphoblastoid cells/well
2. Time; 5 hr; 37 C incubation
4. Controls; 23 nL; Tetraoctylammonium bromide 6.4pM to 92 uM
5. Time; 24 hr; 37 C incubation
6. Reagent; 5 uL; CellTiter Glo reagent
7. Time; 30 min; Room Temperature
8. Detection; Luminescence; Viewlux plate reader
Keywords: cell viability, cytotoxicity, lymphoblastoid cell line, luminescence, NTPHTS, NTPHTS_NCGC, NIEHS, DSSTox, MLSMR, MLSCN, NIH Roadmap, qHTS, NCGC
Potency is the fitted concentration of half-maximal effect.

SMILES	Potency
Cc1cc(=O)oc2cc(O)cc(O)c12	inactive
CCOc1ccc2nc(N)sc2c1	inactive
c1ccncc1	inactive
COc1cc(-c2ccc(N=C=O)c(OC)c2)ccc1N=C=O	inactive
O=C(O)c1cc(N=Nc2ccc([N+](=O)[O-])cc2)ccc1O	inactive
Cc1ccccc1OCC1CO1 (stereo not given)	inactive
O=[N+]([O-])c1cccc(I)c1	inactive
CC(C)COC(=O)COc1cc(Cl)c(Cl)cc1Cl	inactive
Brc1cc(Br)c(Oc2cc(Br)c(Br)cc2Br)cc1Br	inactive
Cc1cccnc1	inactive
C/C=C/C=C/C=O	39.8 µM (active)
COc1ccc(C(=O)Nc2ccccc2)cc1[N+](=O)[O-]	inactive
Nc1ccccc1O	inactive
COc1ccc([N+](=O)[O-])cc1N	inactive
O=[N+]([O-])c1ccc(F)cc1F	inactive
CCOC(=O)C1OC1c1ccccc1 (stereo not given)	inactive
c1ccc2ncccc2c1	inactive
O=C(O)/C=C/c1ccc(/C=C/C(=O)O)cc1	inactive
O=C(O)c1ccc([N+](=O)[O-])cc1	inactive
C[Si](C)(C)Cl	inactive

SMILES	Potency
N=C1C=CC(=C(c2ccc(N)cc2)c2ccc(N)cc2)C=C1	7.94 µM (active)
C/C=C1/C(=O)C[C@H]2[C@@H]3CCC4=CC(=O)CC[C@]4(C)[C@H]3CC[C@]12C	39.8 µM (active)
O=C1c2ccccc2C(=O)C1(O)O	inactive
CC(=O)Nc1cccc(C)c1	inactive
OC1CCCCC1	inactive
CCCCCCc1ccc(-c2ccc(C#N)cc2)cc1	inactive
CCC(Cl)CC(Cl)C(Cl)C(Cl)C(Cl)C(C)Cl (stereo not given)	inactive
Nc1cnn([C@@H]2O[C@H](CO)[C@@H](O)[C@H]2O)c(=O)n1	inactive
CC(/C=C/C=C(C)/C=C/C(=O)O)=C\C=C\C=C(C)\C=C\C=C(C)\C=C\C(=O)O	inactive
Cc1ccc2ccc3cccc4ccc1c2c34	inactive
Brc1cc(Oc2cc(Br)c(Br)c(Br)c2Br)c(Br)c(Br)c1Br	inactive
CC(=O)CC(=O)Nc1ccccc1	inactive
CCNC(=S)NCC	inactive
Cc1ccc(S(N)(=O)=O)cc1	inactive
Nc1ccc(N)c(Cl)c1	inactive
CCCCCCCCC1CO1 (stereo not given)	inactive
CCCCC(CC)COP(=O)(OCC(CC)CCCC)OCC(CC)CCCC (stereo not given)	inactive
CCCCCCCC/C=C\CCCCCCCC(=O)N(CCO)CCO	inactive
CCCCCCCCOc1ccc(C(=O)O)cc1	inactive
Oc1c(Cl)cc(Cl)c(Cl)c1Cl	inactive

Source: PubChem BioAssay (NCATS)
